PubChem BioAssay
Calls of active or inactive are those of the source. Unless noted, no rule for the calls is given here.

How the values were obtained:
[1] = tested on: Wnt5a (protein binding on small-molecule microarray); assay: small molecules binding Wnt5a protein – biophysical, small-molecule microarray, 635/667 nm fluorescence, primary screen (AID 1142); conditions: 635 nm fluorescence, higher = more signal;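 also: fluorescence read at 667 nm with signal to noise per printed feature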
[2] = ATP-based viability of Huh7 replicon cells – cell-based, CellTiter-Glo luminescence, basal, 48 h, cytotoxicity control for HCV replication inhibitor project, primary screen (AID 1143); conditions: higher = more signal, called active from +8 up or from −8 down;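 also: Huh7 hepatoma cells carrying a hepatitis C replication reporter with no stimulus; test concentration not given here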
[3] = Pseudomonas biofilm growth suppression – PAO1 strain, BacTiter-Glo luminescence, LB-PBS, primary screen (AID 1144); conditions: P. aeruginosa PAO1 biofilm, 12 h, higher = more signal
[4] = basal CRE-LacZ reporter activity in PC12 – cell-based, unstimulated, primary screen (AID 1145); conditions: no forskolin, luminescence, 4.5 h, higher = more signal, called active from +8 up or from −8 down
[5] = forskolin-driven CRE-LacZ activity in PC12 – cell-based, CRE-LacZ reporter, forskolin-stimulated, primary screen (AID 1146); conditions: luminescence, 4.5 h, higher = more signal, called active from +8 up or from −8 down;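 also: PC12 cells with 6xCRE LacZ reporter stimulated by forskolin 10 µM; beta-galactosidase reporter signal reflecting CREB driven transcription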
[6] = target: Streptavidin (Streptomyces avidinii) (UniProt P22629); assay: compounds binding control protein streptavidin – biophysical, small-molecule microarray, 635/667 nm fluorescence, artefact control for SMM compound annotation, primary screen (AID 1147); conditions: higher = more signal;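 also: signal reflects streptavidin binding to arrayed compounds as a control protein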
Streptavidin (Streptomyces avidinii), sequence (P22629 whole entry, looked up): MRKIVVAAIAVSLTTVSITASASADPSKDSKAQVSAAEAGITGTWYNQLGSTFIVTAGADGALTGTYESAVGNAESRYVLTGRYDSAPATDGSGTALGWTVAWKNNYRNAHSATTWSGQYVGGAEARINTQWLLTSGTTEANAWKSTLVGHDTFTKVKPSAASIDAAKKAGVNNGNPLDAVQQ

[7] = probe aInhba binding on compound microarray – biochemical, small-molecule microarray, 635/667 nm fluorescence, primary screen (AID 1148); conditions: higher = more signal;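 also: score merges 667nm spot fluorescence with signal-to-noise for antibody binding to printed compounds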
Torsin-1A (Homo sapiens) [8] = target: Torsin-1A (Homo sapiens) (UniProt O14656); assay: TOR1A wild-type binding on microarray – cell lysate, small-molecule microarray, lysate, 635/667 nm, primary screen (AID 1149); conditions: COS7 hTOR1A-WT lysate, 635 nm fluorescence, higher = more signal
Torsin-1A (Homo sapiens), sequence (O14656 whole entry, looked up): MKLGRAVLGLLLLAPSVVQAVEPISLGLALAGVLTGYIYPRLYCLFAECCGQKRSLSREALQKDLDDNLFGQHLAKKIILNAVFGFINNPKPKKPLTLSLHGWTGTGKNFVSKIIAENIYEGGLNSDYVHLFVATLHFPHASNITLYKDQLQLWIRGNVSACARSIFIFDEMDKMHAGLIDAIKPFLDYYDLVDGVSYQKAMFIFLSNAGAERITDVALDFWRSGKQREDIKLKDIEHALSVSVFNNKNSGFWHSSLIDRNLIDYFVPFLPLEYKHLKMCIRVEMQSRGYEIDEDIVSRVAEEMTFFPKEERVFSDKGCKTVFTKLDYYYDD

Torsin-1A (Homo sapiens) [9] = target: Torsin-1A (Homo sapiens) (UniProt O14656); assay: torsin A mutant lysate binding on microarrays – cell lysate, small-molecule microarray, COS7 lysate, 635/667 nm fluorescence, primary screen (AID 1150); conditions: COS7 hTOR1A mutant lysate, 635 nm fluorescence, higher = more signal;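 also: score pools 667 nm emission and signal to noise measuring lysate protein binding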
[10] = tested on: Sonic hedgehog protein (Shh); assay: Sonic hedgehog microarray binding compounds – biochemical, small-molecule microarray, 635/667 nm fluorescence, primary screen (AID 1151); conditions: 635 nm fluorescence, higher = more signal;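 also: Shh protein binding to compounds spotted on small-molecule microarray slides; score combines spot fluorescence intensity with signal-to-noise across triplicate slides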

SMILES | composite z-score [1] | z-score [2] | z-score [3] | z-score [4] | z-score [5] | composite z-score [6] | composite z-score [7] | composite z-score (Torsin-1A (Homo sapiens) [8]) | composite z-score (Torsin-1A (Homo sapiens) [9]) | composite z-score [10]
CC#CC(=O)Oc1ccc(Br)cc1C=CC(=O)OCC | -0.0465 | -2.98 (inactive) | 0.0278 (inactive) | 1.81 (inactive) | 32.2 (active) | 0.119 | 0.248 | -0.0177 | -0.329 | 0.247
CC(=O)NCCCC[C@@H]1NC(=O)[C@H]2C[C@@H](C(=O)NCCCCCNC(=O)CS)[C@@H](c3ccc(O)cc3)N2C1=O | 0.0736 | -0.47 (inactive) | -0.589 (inactive) | -0.122 (inactive) | -0.112 (inactive) | -0.502 | 0.0391 | 0.261 | -0.711 | 0.468
O=c1cccc(-c2ccccc2Cl)o1 | -0.196 | -0.759 (inactive) | 0.387 (inactive) | 0.285 (inactive) | 0.556 (inactive) | 0.423 | 0.115 | 0.64 | 0.112 | 0.322
COc1cc(CO)cc(I)c1O[C@H]1C=C(C(=O)NCCO)C[C@@H](NC[C@@H]2CCCO2)[C@@H]1O | -0.11 | 0.102 (inactive) | -0.69 (inactive) | 1.77 (inactive) | -0.809 (inactive) | -0.442 | -0.135 | 0.761 | 0.127 | 1.07
CCCCN1CC=CC23O[C@@H]4C=CCCOC(=O)C4[C@H]2C(=O)N(CCCCCO)[C@@H]3C1=O (stereo not given in full) | -0.276 | 0.342 (inactive) | -0.0153 (inactive) | 0.199 (inactive) | 0.794 (inactive) | -0.525 | -0.233 | 0.226 | 0.735 | -0.198
CCCCC(=C=CC[C@H](O)c1cccc(OCCO)c1)C[C@H](O)c1ccccn1 | 0.11 | -2.42 (inactive) | -0.478 (inactive) | 0.685 (inactive) | -0.738 (inactive) | 0.329 | -0.101 | 0.147 | 0.704 | 0.577
NC(=O)[C@@H]1[C@H]2C(=O)O[C@H](c3ccccc3)[C@H](c3ccccc3)N2[C@H](c2ccc(O)cc2)[C@@]12C(=O)Nc1ccc(C#CC3=CCCCC3)cc12 | 0.0867 | -5.11 (inactive) | 0.403 (inactive) | 1.17 (inactive) | 0.117 (inactive) | -0.102 | 0.468 | 0.558 | 0.281 | 2
